Structures are written as SMILES.

Morphology score data for 39 compounds are collected here from the supplement of paper PMC13380429.

The subject of this assay is Vero E6 infected with SARS-CoV-2. Briefly: morphology score (similarity to uninfected cells); higher = more like uninfected cells. The settings on record: 24 h.
The compound `O=c1c(O)c(-c2ccc(O)c(O)c2)oc2cc(O)cc(O)c12` [quercetin] (10 µM) had a morphology score of 0.0809.

Regarding `NCCc1cc[nH]n1` [betazole] (10 µM), the morphology score is -0.0835.

The compound `CN(C)C(=N)NCCC[C@H](N)C(=O)O` [asymmetrical-dimethylarginine] (10 µM) gave a morphology score of 0.217.

Consider `Cc1ccc(C(=O)Nc2ccc(S(=O)(=O)O)c3cc(S(=O)(=O)O)cc(S(=O)(=O)O)c23)cc1NC(=O)c1cccc(NC(=O)Nc2cccc(C(=O)Nc3cc(C(=O)Nc4ccc(S(=O)(=O)O)c5cc(S(=O)(=O)O)cc(S(=O)(=O)O)c45)ccc3C)c2)c1` [suramin] (10 µM), for which the morphology score amounted to 0.13.

For `CC(C)NCCN(C(C)C)S(=O)(=O)c1ccc(Cl)cc1Cl` (10 µM), the morphology score was -0.0999.

Consider `C[C@]12CC[C@@H]3c4ccc(OC(=O)N(CCCl)CCCl)cc4CC[C@H]3[C@@H]1CC[C@@H]2OP(=O)(O)O` [estramustine-phosphate] (10 µM), for which the morphology score worked out at 0.0729.

As to `N[C@@H](CS)C(=O)O` [L-cysteine] (10 µM), the morphology score came to 0.0349.

`Cc1cc(C)nc(NS(=O)(=O)c2ccc(NC(=S)NC(=O)COc3ccc(Br)cc3Cl)cc2)n1` (10 µM) displayed a morphology score of 0.0709.

On to `Cc1cccc(OCC(O)CNC(C)(C)C)c1C` (centres undefined) [xibenolol] (10 µM), for which the morphology score came out at 0.0955.

Consider `CC(=O)N1CCN(CCOc2ccc(C3CCN(C4=Nn5c(nnc5C(F)(F)F)CC4)CC3)cc2)CC1` (0.833333 µM), for which the morphology score amounted to 0.0218.

`FC(F)(F)C(F)(F)C(F)(F)C(F)(F)C(F)(F)C(F)(F)C(F)(F)C(F)(F)Br` [perflubron] (10 µM): the morphology score came to 0.0887.

Take `N[C@@]1(C(=O)O)CC[C@H]2[C@H](C(=O)O)[C@H]21` [eglumetad] (10 µM): the morphology score was -0.0541.

On to `CC(=O)Nc1cccc(-n2c(=O)n(C3CC3)c(=O)c3c(Nc4ccc(I)cc4F)n(C)c(=O)c(C)c32)c1` [trametinib] (0.833333 µM), for which the morphology score amounted to 0.263.

In turn, `N[C@H](C(=O)O)c1ccc(O)c(C(=O)O)c1` [3-carboxy-4-hydroxyphenylglycine-(S)] (10 µM) yielded a morphology score of 0.115.

Regarding `O=C(O)CCN(O)C(=O)CCCCCCCCC1CC1` (10 µM), the morphology score was 0.0952.

For `C#C[C@]1(O)CC[C@H]2[C@@H]3CCC4=CC(=O)CC[C@@H]4[C@H]3CC[C@@]21CC` [norgestrel] (10 µM), the morphology score came to 0.191.

As to `CCc1cncnc1N1CCN(Cc2nc3cc(C(F)(F)F)ccc3[nH]2)CC1` (10 µM), the morphology score is -0.441.

`CC[C@@]1(O)C(=O)OCc2c1cc1n(c2=O)Cc2cc3ccccc3nc2-1` [camptothecin] (0.833333 µM): the morphology score is -0.218.

The compound `Cc1c(Cl)cccc1Nc1ccccc1C(=O)O` [tolfenamic-acid] (10 µM) returned a morphology score of 0.00971.

For `N#CCCCSC(=N)N` [kevetrin] (10 µM), the morphology score was 0.195.

Compound `O=C(O)C[C@H]1CC[C@H](c2ccc(-c3ccc(Nc4ccc(C(F)(F)F)nc4)cn3)cc2)CC1` (10 µM) registered a morphology score of 0.27.

As to `Nc1nc2cc(-c3ccc4ncc(C(=O)N5CCOCC5)n4c3)ccc2o1` (10 µM), the morphology score was found to be 0.241.

As for `C[C@H](N)C(=O)N[C@@]1(C(=O)O)C[C@@H](Sc2nnc[nH]2)[C@H]2[C@H](C(=O)O)[C@H]21` (10 µM), the morphology score is -0.0396.

Take `N=C(N)NCCN1CCCCCCC1` [guanethidine] (10 µM): the morphology score is -0.0499.

As to `O[C@@H](Cc1ccncc1)C(Cl)(Cl)Cl` (10 µM), the morphology score was 0.21.

Take `COc1ccc2c(c1OC)C(=O)O[C@@H]2[C@H]1c2cc3c(cc2CCN1C)OCO3` [hydrastine-(1R,9S)] (10 µM): the morphology score was -0.0178.

`COc1ccc(C(=O)c2c(C)n(CCN3CCOCC3)c3cc(I)ccc23)cc1` (10 µM) displayed a morphology score of 0.116.

As for `CCOCOC[C@H](C[C@H](C)C(=O)NO)NC(=O)c1ccc(Oc2ccccc2)cc1` (10 µM), the morphology score was 0.131.

Turning to `O=C(Nc1ccccc1C(=O)Nc1ccc(CCO)cc1)c1ccc([N+](=O)[O-])cc1` (10 µM), the morphology score is -0.0336.

Turning to `c1nc2c(NC3CCCCC3)nc(Nc3ccc(N4CCOCC4)cc3)nc2[nH]1` [reversine] (10 µM), the morphology score is -0.11.

With `CSc1ccc(C(=O)/C=C/c2cc(C)c(OC(C)(C)C(=O)O)c(C)c2)cc1` [elafibranor] (10 µM), the morphology score was determined as 0.00446.

`CCCCC/C=C\C/C=C\CCCCCCCC(=O)NCCCC(=O)O` [GABA-linoleamide] (10 µM): the morphology score was determined as 0.105.

Turning to `CC(C)(CO)Cc1cc(C(C)(C)C)c(O)c(C(C)(C)C)c1` (10 µM), the morphology score is -0.127.

`N=C(N)NCCC[C@H](NC(=O)c1sccc1NS(=O)(=O)c1cccc2nsnc12)C(=O)O` (10 µM) came in with a morphology score of 0.0108.

On to `O=C(O)CCC(=O)c1ccc(-c2ccccc2)cc1` [fenbufen] (10 µM), for which the morphology score was -0.0471.

Take `O=C1CN(/N=C/c2ccc([N+](=O)[O-])o2)C(=O)N1` [nitrofurantoin] (10 µM): the morphology score worked out at 0.168.

`CCOC(=O)Nc1ccc(NCc2ccc(F)cc2)nc1N` [flupirtine] (10 µM): the morphology score was 0.0326.

Turning to `O=C(Cc1cccc(OC(F)(F)F)c1)Nc1ccc(CCCCc2nnc(NC(=O)Cc3ccccn3)s2)nn1` (10 µM), the morphology score was -0.0099.

The compound `CC(C)=CCC/C(C)=C/CC/C(C)=C/CSc1ccccc1C(N)=O` [farnesyl-thiosalicylic-acid-amide] (10 µM) gave a morphology score of 0.012.
